# The panel holds about 83,000 compounds, 20% with a hit somewhere; the sample as a whole holds those more often.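 The test compound was applied at a single concentration to cells in 96-well plates for 48 hours, and percent growth was recorded.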 Unmarked numbers belong to inactive results. Calls of active or inactive are those of the source. The calls were made as follows: active = growth percent below 10; inactive = the rest.
# What was measured:
# Experiment in all cases: NCI-60 one-dose screen, 48 h (100 = growth as untreated, 0 = no growth, -100 = all killed)
# Conditions in all cases: 10 µM
# T-47D breast = system: T-47D breast
# BT-549 breast = system: BT-549 breast
# MDA-MB-435 melanoma = system: MDA-MB-435 melanoma
# SW-620 colon = system: SW-620 colon
# MCF7 breast = system: MCF7 breast
# HCT-116 colon = system: HCT-116 colon
# HCC-2998 colon = system: HCC-2998 colon
# MDA-MB-468 breast = system: MDA-MB-468 breast
# KM12 colon = system: KM12 colon
SMILES,growth (T-47D breast),growth (BT-549 breast),growth (MDA-MB-435 melanoma),growth (SW-620 colon),growth (MCF7 breast),growth (HCT-116 colon),growth (HCC-2998 colon),growth (MDA-MB-468 breast),growth (KM12 colon)
C=C(C)[C@@H]1CC[C@]2(COP(=O)(OCC)OCC)CC[C@]3(C)[C@H](CC[C@@H]4[C@@](C)(CCCN)[C@H](C(=C)C)CC[C@]43C)[C@@H]12,19%,-8.75% (active),14.3%,12.4%,6.11% (active),-31.4% (active),10.7%,5.69% (active),
C=C(C)[C@@H]1CC[C@]2(C(=O)OC)CC[C@]3(C)[C@H](CC[C@@H]4[C@@]5(C)CC[C@H](N)C(C)(C)[C@@H]5CC[C@]43C)[C@@H]12,-73.3% (active),-63.6% (active),-97% (active),-75.6% (active),-85.4% (active),-98.3% (active),-93.6% (active),-97.2% (active),
N#Cc1ccc(-c2nn(-c3ccc(C(=O)O)cc3)cc2CNc2cc(Cl)cc(C(F)(F)F)c2)cc1,8.34% (active),-22.5% (active),9.7% (active),21.2%,5.75% (active),-2.71% (active),-27.7% (active),-13.7% (active),
CN1C(=O)N(C)C2SC(N/N=C/c3cccs3)=NC21 (stereo unspecified),21.7%,21.4%,-37.6% (active),,13.3%,28.2%,54.2%,,16.1%
CC(=O)NNc1ccc2nnc(-c3ccc(Br)cc3)n2n1,84.2%,90.2%,94.6%,102%,87.8%,101%,109%,97.4%,
COc1cc(/C=C/C(=O)c2ccc(NC(=O)CSc3nnc(-c4c[nH]c5ccccc45)n3-c3ccccc3)cc2)cc(OC)c1OC,69.6%,54.9%,34.1%,25.4%,10%,-30.2% (active),23.8%,37%,
O=C1Nc2cc(Cl)ccc2/C1=C/c1ccc(OCc2ccc(Br)cc2F)cc1,-48.4% (active),-18.7% (active),-27.5% (active),,6.09% (active),-73% (active),19.5%,-70.1% (active),-7.72% (active)
O=C(Cn1cc(CSc2nnc3oc4ccccc4n23)nn1)Nc1ccc(Br)cc1,70.5%,92.1%,98.1%,108%,65.3%,82%,96.4%,80.1%,
C=C1CCC2C3(C)COC(c4ccccc4F)OC3CCC2(C)C1C/C=C1/C(=O)OCC1O (stereo unspecified),-50.4% (active),-82.1% (active),4.59% (active),-68.5% (active),-26.5% (active),-67.8% (active),-73.5% (active),-22.6% (active),
O=C(NC(=S)N1CCN(c2ncnc3c2cnn3-c2ccccc2)CC1)c1ccc(Cl)cc1,57.2%,63.5%,89.2%,68.9%,38.9%,41.9%,82.6%,64.6%,
Cc1nc(Nc2nc(C)c3ccc(OCCN4CCOCC4)cc3n2)[nH]c(=O)c1C,-10.5% (active),-74.2% (active),-50.8% (active),8.56% (active),0.281% (active),6.7% (active),-72.8% (active),-72.8% (active),
CN(C)c1ccc(/C=C/C(=O)c2ccc(NC(=O)CN3C(=O)NC(C)(c4ccccc4)C3=O)cc2)cc1 (stereo unspecified),22.1%,49.6%,34%,74.5%,11.8%,26.4%,38.5%,7.04% (active),
O=c1[nH]c2ccccc2cc1CSc1ccc(Nc2nccc(-c3ccc4ccccc4c3)n2)cc1,86.8%,48.6%,69.8%,32.9%,19%,26.2%,63.5%,-3.76% (active),
O=C1Nc2ccc(Cl)cc2/C1=C/c1cccc(OCc2ccccn2)c1,-2.11% (active),-7.83% (active),-39.2% (active),-38% (active),-0.24% (active),-98.3% (active),-73.2% (active),-30% (active),
COc1ccc(CN2[C@@H](C(=O)NCc3ccc(C(=O)NO)cc3)Cc3c([nH]c4ccccc34)[C@@H]2C2CC2)cc1,3.04% (active),43.3%,-42.1% (active),-21.5% (active),14.1%,12.9%,25.1%,-3.5% (active),
O=c1c2ccccc2nc(COc2ccccc2)n1/N=C/c1ccc(F)cc1,57.4%,94.7%,86.2%,93.2%,80.4%,75.3%,104%,78%,

SMILES,growth (T-47D breast),growth (BT-549 breast),growth (MDA-MB-435 melanoma),growth (SW-620 colon),growth (MCF7 breast),growth (HCT-116 colon),growth (HCC-2998 colon),growth (MDA-MB-468 breast),growth (KM12 colon)
COc1ccc2c3nc4cc(C)c(C)cc4nc3n(CCN(C)C)c2c1,-12.2% (active),39.4%,-76.1% (active),,-16.6% (active),-61.1% (active),-56.1% (active),-10.9% (active),-18% (active)
O=C(Nc1ccc(Cl)c(C(F)(F)F)c1)c1cncc(C#Cc2cnc3ccc(N4CCOCC4)nn23)c1,1.27% (active),-14.9% (active),19.3%,,-13.3% (active),-26.7% (active),-13.3% (active),-30.8% (active),-21.5% (active)
CS(=O)(=O)Nc1ccc(-c2ccc3c(c2)ncn3-c2ccc(NC(=O)Nc3ccc(Cl)c(C(F)(F)F)c3)cc2)cc1,-31.2% (active),-83.8% (active),-85.4% (active),-67% (active),-77.8% (active),-87.7% (active),-73.6% (active),-50.7% (active),
CSc1nc(-c2cccc(C)c2)c2cc(-c3ccccc3)n(C)c2n1,1.02% (active),-5.93% (active),-39.3% (active),20.3%,5.57% (active),13.5%,39.4%,-29.2% (active),
CC(=O)OC[C@@]1(C)C2CC[C@]3(C)C(CC=C4C5CC(C)(C)CC[C@]5(C(=O)Nc5ccccc5)CC[C@]43C)[C@@]2(C)C[C@@H](OC(C)=O)[C@@H]1OC(C)=O (stereo partly specified),15.3%,47.7%,45.7%,36.3%,24.4%,25.4%,42.3%,-4.16% (active),
O=C(Nc1cc(Cl)cc(Cl)c1)Nc1cc(Cl)cc(Cl)c1,-18.9% (active),-41.1% (active),-47% (active),,-21.2% (active),-79.3% (active),-27.3% (active),,-22.9% (active)
Cc1ccc(-c2nc3ccc(C(=O)N=Nc4c(O)[nH]c5ccc([N+](=O)[O-])cc45)cc3[nH]2)cc1,51.8%,98.7%,62.6%,42.2%,65.9%,12.7%,54%,59%,
COc1cc2c(c(OC)c1OC)C(=O)CC(c1cccc(NC(=O)c3cccc(N)c3)c1)O2 (stereo unspecified),35.5%,63.8%,77.4%,94.1%,57.8%,65.4%,114%,65.6%,
O=C(Nc1cccc(C(F)(F)F)c1)c1cncc(C#Cc2cnc3ccc(N4CCOCC4)nn23)c1,1.64% (active),-37.5% (active),4.32% (active),2.23% (active),-30% (active),0.369% (active),-4.89% (active),-64.7% (active),
C=CC(=O)Nc1ccc(C(=O)/C=C/c2ccc(N(C)CCF)cc2)c(O)c1,5.88% (active),-65% (active),-46.7% (active),5.99% (active),-19.5% (active),-66.2% (active),-78.4% (active),-73.6% (active),
O=C(c1ccc(O)cc1)C1[C@H](c2ccccc2Br)[C@@H](c2ccccc2)NC12C(=O)Nc1ccc(Cl)cc12 (stereo partly specified),18.2%,15.7%,-16.4% (active),-0.351% (active),-17.2% (active),18.4%,-73.2% (active),-47.1% (active),
COc1ccc(-c2cc(-c3cc(C(=O)c4ccc(Br)cc4)n4ccc(C)cc34)nc(N)c2C#N)cc1,82.8%,104%,92.7%,92.3%,79.1%,73.8%,103%,24.3%,
Cc1ccc2nc(-c3ccc(-c4nnc(SCC(=O)Nc5ccc(Br)cc5)o4)cc3)[nH]c2c1,50.8%,86.8%,59.9%,82.8%,45.1%,67.4%,105%,80.6%,
CN1CCN(c2ccc(Nc3nc(NCCCNC(=O)c4ccc(F)cc4)c4sccc4n3)cc2)CC1,51.5%,108%,51.1%,,31%,33.5%,66.4%,59.1%,53.7%
O=C(CNc1nc(-c2ccccc2)cs1)Nc1ccc([N+](=O)[O-])cc1,2.53% (active),12.3%,40.6%,7.63% (active),1.69% (active),11.7%,-97.8% (active),-88.2% (active),
